# TGFb SMAD3 inh – inhibitors of TGF-b signaling; Potency, µM (doses to about 46.1 µM), inactives show at the highest dose activity, negative = inhibition, actives largely listed as inhibitors; AID 588855; 1.2% of 410,000 active; HepG2 CAGA-GFP TGF-b/SMAD3 reporter, GFP fluorescence, 18 h; TGF-beta stimulated, 500 pg/mL final; note: potency is the fitted concentration of half-maximal effect; % is set by controls: 0 for no effect and ±100 for the full control effect; nearly all actives have a fitted effect of over 65% in size
#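 HEPG2 CAGA-GFP cells (1000/well, DMEM with 1% FBS) were pre-incubated 2 h at 37 degrees C, given compound by pin tool, then stimulated with TGF-beta at 500 pg/mL final for 18 h before per-cell GFP fluorescence imaging.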
# HepG2 tox – kills HepG2 cells in TGF-b inhibitor counter-screen; Potency, µM (titrated, usually from 46.1 µM), without a hit: at the top dose activity change, negative = cytotoxicity, hits mostly cytotoxic; AID 588856; 0.76% of 410,000 active; HepG2 CAGA-GFP viability, ATP luminescence, 18 h; note: potency is the fitted concentration of half-maximal effect
#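 CellTiter-Glo luminescence gave cytotoxicity after 18 hours at 37 degrees C. The cells were HepG2 CAGA-GFP in 1% FBS DMEM, stimulated with 500 pg/mL TGF-beta after compound addition. %Activity was normalised to no-cell wells (complete cell-killing) and DMSO (no toxicity), and curves were fitted and classified.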
# TDP1 cell CPT – DT40-hTDP1 cell growth loss with CPT. chicken DT40 Tdp1-/-;hTDP1 cells + 20 nM CPT, ATP luminescence, 48 h. Potency, µM (top dose mostly 46.2 µM), without a hit: at the top dose activity change, negative = growth inhibition, hits mostly inhibitors. 12% of 420,000 active. AID 686979; note: potency is the fitted concentration of half-maximal effect; % is set by controls: 0 for no effect and ±100 for the full control effect; nearly all actives have a fitted effect of over 55% in size
#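 Cell growth measured by CellTiter-Glo luminescence after a minimum 48 h, 37 C compound exposure with 20 nM CPT in Tdp1-knockout DT40 cells stably expressing hTDP1, seeded 400/well; qHTS titration format.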
# TDP1 inh – inhibitors of human tyrosyl-DNA phosphodiesterase TDP1. recombinant TDP1, AlphaScreen DNA substrate cleavage. 0.28% of 350,000 active. Potency, µM (series often up to 130 µM), without a hit: top-dose activity change, negative = inhibition, usual class: inhibitors; note: potency is the fitted concentration of half-maximal effect; % is set by controls: 0 for no effect and ±100 for the full control effect; nearly all actives have a fitted effect of over 40% in size
# Target sequence (Q9NUW8 whole entry, looked up): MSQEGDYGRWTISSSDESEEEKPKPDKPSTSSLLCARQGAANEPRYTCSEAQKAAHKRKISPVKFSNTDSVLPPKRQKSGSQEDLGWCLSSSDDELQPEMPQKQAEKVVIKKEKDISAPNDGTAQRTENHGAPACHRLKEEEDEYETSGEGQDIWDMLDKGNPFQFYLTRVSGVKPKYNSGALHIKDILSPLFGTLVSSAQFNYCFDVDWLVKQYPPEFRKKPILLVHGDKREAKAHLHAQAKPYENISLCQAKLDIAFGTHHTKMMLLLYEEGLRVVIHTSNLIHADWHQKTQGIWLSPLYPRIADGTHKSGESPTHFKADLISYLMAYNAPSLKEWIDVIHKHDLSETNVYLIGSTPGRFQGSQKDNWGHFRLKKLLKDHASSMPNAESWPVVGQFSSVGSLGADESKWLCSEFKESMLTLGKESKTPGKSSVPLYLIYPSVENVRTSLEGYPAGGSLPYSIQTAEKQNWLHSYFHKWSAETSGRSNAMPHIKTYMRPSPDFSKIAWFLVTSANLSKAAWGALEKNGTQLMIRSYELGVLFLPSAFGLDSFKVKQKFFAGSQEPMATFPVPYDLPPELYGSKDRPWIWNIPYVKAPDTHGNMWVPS
#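 Tdp1 1 nM final; 15 min RT w/ cpd; substrate 15 nM, 5 min; beads 10 ug/ml, 10 min; AlphaScreen read. Neg ctrl: no enzyme.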
# IL1B secr inh – inflammasome signaling inhibition, IL-1 beta readout; activity change, % at 57.5 µM; THP-1 LPS/ATP IL-1B secretion, AlphaLISA, 16 h; hits give low values; 4.7% of 360,000 active; in the data active = activity change below about -50%; inconclusive = mostly about -30% to -49%; note: % is set by controls: 0 for no effect and ±100 for the full control effect
#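 Secreted IL-1B measured by AlphaLISA bead assay after 16 h compound exposure of THP-1 cells; compounds (final up to 57.5 uM) added 1 h before LPS (250 ng/mL) and ATP (1.25 mM) stimulation; lower signal means less secretion.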
# DT40 TDP1 no CPT – qHTS for Inhibitors of human tyrosyl-DNA phosphodiesterase 1 (TDP1): qHTS in cells in absence of CPT | DT40 Tdp1-/- hTDP1 cells, no CPT, ATP luminescence, 48 h | Potency, µM (top dose mostly 46.2 µM), inactives show top-dose activity change, negative = growth inhibition, usual class: inhibitors | 15% of 420,000 active | AID 686978, 2013; note: potency is the fitted concentration of half-maximal effect; % is set by controls: 0 for no effect and ±100 for the full control effect; nearly all actives have a fitted effect of over 55% in size
#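 Stably hTDP1-transfected Tdp1-null chicken DT40 cells were treated with library compounds minus camptothecin and grown for at least 48 hr at 37 °C, after which cellular ATP was quantified by luminescence.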
# * marks the source's active call; other numbers are inactive results; ? = inconclusive; . = no result shown; [ ] = dose if it differs, or a comment. Hits are enriched below; roughly 19% of the tested compounds scored in any of these assays. Unless noted, calls come from the whole dose curve; as a rule, active = well fitted curve in the direction sought with a large enough effect; inconclusive = small, poorly fitted or top-dose-only effect, or another doubt; inactive = no such curve, though single readings can be large; an effect the other way counts as inactive or inconclusive.
SMILES,TGFb SMAD3 inh,HepG2 tox,TDP1 cell CPT,TDP1 inh,IL1B secr inh,DT40 TDP1 no CPT
O=C(O)[C@]1(S(=O)(=O)c2ccccc2)C[C@@H]2ON=C(c3cccc(Br)c3)[C@@H]2C1,9.6%,9.5%,?,.,-13.7,-20.7%
CC(C)c1ccccc1N=C1SCCCN1C(=O)c1cccc(N2C(=O)CCC2=O)c1,0.7%,-9.9%,-0.4%,.,3.4,-1.2%
O=C(NCCc1ccc(Cl)cc1)c1ccc2c(c1)N(Cc1ccccc1)C(=O)CS2,-23.3%,0.4%,16.4µM*,0.0%,.,18.4µM*
COCCOC(=O)C1=C(C)NC(=O)NC1c1cccc2ccccc12 (centres undefined),11.6%,10.1%,-23.2%,2.5%,-10.6,?
CC1CCN(S(=O)(=O)c2ccc3c(c2)c(=O)c(C(=O)NC(C)c2ccccc2)cn3C)CC1 (centres undefined),-1.2%,-23.2%,?,7.0%,.,23.1µM*
N#C/C(=C\c1c(Oc2ccc(F)cc2)nc2ccccn2c1=O)c1nc2ccccc2s1,-6.0%,11.3%,?,-6.3%,.,11.6µM*
O=C(c1cnc2c(c1)COc1ccccc1-2)c1ccccc1O,?,-28.8%,?,9.7%,.,?
O=c1cc(CSc2ccc(Cl)cc2)nc(-c2ccccn2)[nH]1,?,-10.3%,4.11µM*,.,-8.5,4.11µM*
CCC(C)c1ccc(NC(=O)c2ccco2)cc1 (centres undefined),-14.5%,-39.5%,?,.,-0.3,?
Cc1cc(C)nc(N/N=C/C2=C(O)CC(c3ccc(F)cc3)CC2=O)n1 (centres undefined),-21.3%,-6.3%,23.1µM*,0.0%,252.3,9.2µM*
Oc1ccc(C=NCCc2ccccc2)cc1,-10.4%,3.4%,-13.1%,.,4.7,15.6%
c1ccc(C(c2nnnn2C2CCCC2)N2CCCCCC2)nc1 (centres undefined),4.0%,-18.2%,-20.5%,3.7%,4.2,?
COc1ccccc1CNC(=O)OCc1nccnc1C(=O)Nc1ccc(Br)cn1,11.2%,-3.7%,?,-1.1%,-7.7,?
c1cc2cc(CNc3nc(NCC4CC4)nc4ccsc34)ccc2o1,?,-99.7%,16.4µM*,.,-78.1*,?
Cc1cc(C(=O)CN2C(=O)NC3(CCCCC3)C2=O)c(C)n1-c1ccc2c(c1)OCO2,-0.7%,-3.9%,?,4.2%,?,20.6µM*
Cc1ccc(C(c2nnnn2Cc2ccccc2)N2CCN(Cc3ccncc3)CC2)cc1 (centres undefined),-4.1%,0.9%,?,.,.,?
O=C1CC(c2ccc(F)cc2)Cc2nc(N3CCOCC3)ncc21 (centres undefined),4.6%,-9.2%,-20.9%,7.6%,-5.4,?
CN1CCN(C(=O)c2ccc3c(c2)N(Cc2ccc(C(F)(F)F)cc2)C(=O)c2ccccc2S3)CC1,?,-22.1%,?,2.3%,.,20.6µM*
CS(=O)(=O)c1cccc(C(=O)Nc2ccc(S(=O)(=O)N3CCCCC3)cc2)c1,-8.3%,-15.5%,10.3µM*,.,11.2,18.4µM*
COc1cc(C(=O)NCCCCc2ccccc2)cc(OC)c1OC,7.2%,2.8%,?,.,-2.4,5.8µM*
O=C(Nc1ccnc(=O)[nH]1)c1sc2ccccc2c1Cl,1.9%,1.0%,14.6µM*,.,0.0,-16.2%
O=C(Nc1ccccc1OC(=O)c1ccc(Cl)cc1)c1ccc(Cl)cc1,-5.5%,-34.8%,?,2.6%,13.5,16.4µM*
Cc1cccc(C)c1NC(=O)C1CCCN(S(=O)(=O)c2c(C)noc2/C=C/N(C)C)C1 (centres undefined),-9.9%,-3.1%,16.4µM*,6.4%,.,?
CCCCn1c(=O)nc2n(-c3ccc(Br)cc3)c3ccccc3cc-2c1=O,2.9%,-12.6%,.,-0.9%,.,.
CC(Oc1ccc(F)cc1)C(=O)Nc1cc(S(=O)(=O)N2CCOCC2)ccc1N1CCCC1 (centres undefined),-7.9%,2.6%,-28.3%,4.2%[56.1 µM],0.0,5.8%
SMILES,TGFb SMAD3 inh,HepG2 tox,TDP1 cell CPT,TDP1 inh,IL1B secr inh,DT40 TDP1 no CPT
O=C(O)c1ccc(CNCc2ccccc2Cl)s1,10.1%,-2.4%,-3.6%,5.1%,.,0.7%
Nc1ccc2c(c1)nnn2-c1ccccc1,-2.6%,-4.6%,-3.8%,4.1%,-79.2*,-22.0%
OCCCn1c(C2CCCN2c2nc(-c3ccc(F)cc3)cs2)nc2cc(Cl)c(Cl)cc21 (centres undefined),-13.1%,-10.4%,?,.,-9.3,16.4µM*
C=C(C)c1cccc(C(C)(C)NC(=O)NC2CCN(Cc3ccccc3)CC2)c1,?,-34.4%,?,.,-12.1,18.4µM*
O=C(Nc1ccc(N2CCOCC2)c(Cl)c1)c1cccnc1Cl,-3.1%,-1.4%,7.9%,0.0%,-5.9,-26.5%
CCCCC[C@H](C)N1C[C@@H](COCc2ccccc2)Oc2cc(N3CCC[C@@H]3COC)ccc2S1(=O)=O,.,.,20.6µM*,.,41.7,18.4µM*
COc1ccccc1CNC(=O)c1ccc2c(c1)N(Cc1cccc(C)c1)C(=O)c1ccccc1S2(=O)=O,0.0%,-1.0%,?,6.9%,.,-26.6%
CC(C)c1ccc(C(=O)Nc2cccnc2)cc1,-8.6%,-29.1%,-0.9%,.,-4.3,-27.2%
CC(=O)c1ccc(NC(=O)CN(C)S(=O)(=O)c2cnc[nH]2)cc1,-19.2%,-39.1%,-2.9%,-10.1%,.,1.0%
COc1cc(/C=N/Nc2nc(N3CCCC3)nc(N3CCCC3)n2)ccc1O,-1.9%,-17.8%,-27.7%,2.3%,-8.9,?
O=C(CN(c1ccccc1)S(=O)(=O)c1ccccc1)NCCSc1nc2ccccc2s1,0.1%,-21.6%,?,-2.0%,54.2,18.4µM*
CCOc1ccccc1NC(=O)CCNC(=O)N1CC(=O)Nc2ccccc21,4.6%,-30.7%,-7.0%,.,14.0,-9.3%
O=C1OCCC1Sc1nnc(-c2ccccc2Cl)n1Cc1ccccc1 (centres undefined),-3.2%,-17.4%,-7.3%,0.0%,10.4,-13.9%
Cc1ccccc1C(=O)NC1CCN(Cc2ccccc2)CC1,5.9%,2.9%,-0.3%,-1.2%,57.0,0.6%
Cc1ccc(NC(=O)Nc2nnc(CSCCOc3ccc(Cl)cc3)s2)cc1,-7.1%,-9.6%,-24.7%,2.7%,0.0,?
Cc1c(C(=O)CN2CCSCC2)c2ccccc2n1C,12.9%,1.8%,5.8%,3.9%,-18.2,-22.2%

# Screening data deposited in PubChem by National Center for Advancing Translational Sciences (NCATS).
